Laboratory results reported in PubChem BioAssay AID1376 (SRMLSC, 2008).
Among all 220,000 compounds or so, about 530 (0.24%) were called active. The entries come from a sample that favours actives as a whole. Results with a measured potency or affinity are listed apart. A number with no mark means an inactive call. Rule as the data show it: active = inhibition above about 13%; inconclusive = no clear call, values can overlap the other calls; inactive = below that.

Target: Bifunctional protein GlmU (Mycobacterium tuberculosis (strain ATCC 25618 / H37Rv)) (UniProt P9WMN3)
Sequence (P9WMN3 whole entry, looked up): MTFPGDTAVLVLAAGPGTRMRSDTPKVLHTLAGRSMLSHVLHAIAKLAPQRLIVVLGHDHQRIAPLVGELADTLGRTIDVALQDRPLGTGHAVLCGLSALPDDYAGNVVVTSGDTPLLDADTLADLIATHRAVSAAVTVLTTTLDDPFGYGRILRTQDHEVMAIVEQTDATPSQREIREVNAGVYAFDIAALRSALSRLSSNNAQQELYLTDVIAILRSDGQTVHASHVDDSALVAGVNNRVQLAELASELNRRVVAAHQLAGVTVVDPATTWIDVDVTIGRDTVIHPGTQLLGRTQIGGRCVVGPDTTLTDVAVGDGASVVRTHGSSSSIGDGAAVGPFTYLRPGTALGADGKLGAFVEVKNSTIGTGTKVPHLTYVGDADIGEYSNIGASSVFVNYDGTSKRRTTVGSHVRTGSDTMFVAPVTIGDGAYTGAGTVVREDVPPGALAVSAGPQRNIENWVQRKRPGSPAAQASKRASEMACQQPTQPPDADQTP
Test: inhibition of mycobacterial GlmU enzyme – biochemical, glucosamine-1-phosphate acetyltransferase (AID 1376);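 also: 0% = complete reaction with vehicle and 100% = reaction without substrate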
Conditions: M. tuberculosis GlmU acetyltransferase enzyme assay; hits give high values;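 tested at 30 µM in the primary screen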

SMILES | inhibition
Cc1ccc(C)c(N2C(=N)S/C(=C\c3ccc(-c4ccccc4C(=O)O)o3)C2=O)c1 | 13.1% (active)
O=C(Nc1cccc(S(=O)(=O)N2CCOCC2)c1)c1ccc(Cl)c([N+](=O)[O-])c1 | -7.13%
Cc1ccc(N2C(=O)NC(=O)/C(=C/c3ccc(-c4ccc(C(=O)O)c(Cl)c4)o3)C2=O)cc1 | 6.82%
CCCNc1nc(C)nc2c1cnn2CCc1ccccc1 | 1.42%
Cc1cc(C)n(CCc2nc(-c3ccc(C(C)(C)C)cc3)cs2)n1 | -7.47%
CC1=C(C#N)c2nc(N)c(C#N)c(C)c2/C1=C\c1ccc(OCC(=O)O)c(Cl)c1 | 4.55%
COc1cc(C(Nc2ccc(S(=O)(=O)N3CCC(C)CC3)cc2)C(=O)NCC2CCCO2)cc(OC)c1OC (stereo not drawn) | 0.15%
COc1cc(NS(=O)(=O)c2ccc(Nc3nc(-c4ccccn4)cs3)cc2)nc(OC)n1 | -0.88%
CC(=O)c1ccc2c(c1)C1C(Cl)C(Sc3ccccc3[N+](=O)[O-])CC1C(c1ccccc1)N2 (stereo not drawn) | 8.36%
COc1cccc(NC2=NC3(CCCCC3)N=C(N)N2)c1 | 0.3%
COc1ccc(C(=O)Cc2ccc(F)cc2)c(OC)c1 | 8.08%
O=C1C2C3C=CC(C3)C2C(=O)N1CCCCN1C(=O)C2C3C=CC(C3)C2C1=O (stereo not drawn) | 4.77%
Cc1cc(C(=O)CSc2n[nH]c(N)n2)c(C)n1-c1ccccc1 | 1.04%
Cc1cccc(NC(=S)NNC(=O)c2csc3c2CCCC3)c1 | 13% (active)
O=C(CSc1nnc(Cc2cccs2)n1-c1ccc(Cl)cc1)NCc1ccc2c(c1)OCO2 | 12.9% (active)
CCP(=O)(c1ccccc1)C(C)(C)O (stereo not drawn) | 4.81%
O=C(Nc1ccccc1Br)C1CCN(C(=O)Cc2ccccc2)CC1 | -6.58%
O=C(CCc1nc2ccccc2c(=O)[nH]1)OCc1ccc(Cl)cc1Cl | -1.63%
CCCCC1(C)OC(=O)C(=Cc2ccc(-c3ccc(Cl)c(C(=O)O)c3)o2)C(=O)O1 (stereo not drawn) | 0.45%
O=C(NCc1n[nH]c(=S)n1-c1ccc(F)cc1)c1ccco1 | 3.33%
NC(=O)c1ccc(/C(N)=N/S(=O)(=O)c2cc(C(F)(F)F)cc(C(F)(F)F)c2)cc1 | 2.05%

SMILES | inhibition
NS(=O)(=O)c1ccc(NC(=O)CSc2nc3ccccc3[nH]2)cc1 | 13.4% (active)
COc1cc2cccc(OC)c(=O)c2c(O)c1OC | -3.83%
Cc1ccc(NC(=O)CN2C(=O)S/C(=C\c3ccc(-c4cccc(C(=O)O)c4C)o3)C2=O)cc1 | 3.05%
Cc1ccc(NC(=O)CN(C)C(=O)c2ccc(S(=O)(=O)N(C)c3ccccc3)cc2)cc1 | 2.55%
CC(C)(C)NCC(O)Cn1cc(C=O)c2ccccc21 (stereo not drawn) | 1.11%
CC(=O)c1ccc2c(c1)C1C(Cl)C(Sc3ccccc3[N+](=O)[O-])CC1C(C(=O)O)N2 (stereo not drawn) | 13.1% (active)
O=C1c2ccccc2C(=O)N1/N=C/c1ccc(O)c(O)c1O | 10.8%
COc1ccc(-c2cc3nc(-c4ccccc4)cc(N4CCC5(CC4)OCCO5)n3n2)cc1 | 5.97%
CCNC1=C(Cl)C(=O)c2ccccc2C1=O | -3.8%
N#Cc1c(Nc2ccccc2)s[nH]c1=O | 14.2% (active)
O=C(CSc1nnc(-c2ccco2)c(-c2ccco2)n1)Nc1ccccc1 | 13.4% (active)
O=S(=O)(c1ccc(OCC(O)CN2CCN(c3ccc(F)cc3)CC2)cc1)N1CCOCC1 (stereo not drawn) | 3.7%
CC(=O)Nc1ccc(S(=O)(=O)N(C)c2ccccc2)cc1 | -1.32%
CCn1cc(/C=C2/SC(=S)NC2=O)c(C)n1 | 13.2% (active)
CC1CC(C)CN(C(=O)Cn2c(=O)n(CCCCC(=O)NCc3ccco3)c(=O)c3ccccc32)C1 (stereo not drawn) | 4.18%
CCNc1nc(N2CCCCC2)nc(-n2nnc(C(=O)OCC)c2C)n1 | 13.5% (active)
COCc1cc(C)nc(SCC(=O)Nc2cccc(C)c2C)c1C#N | 3.01%
C#Cc1ccc([C@H]2C=C(C(=O)NC3CC3)O[C@@H](OCC)[C@@H]2CCCO)cc1 | 3.19%
Cc1nn(-c2cccc(C(F)(F)F)c2)c(Cl)c1/C=N/Nc1cccc(C(=O)O)c1 | -2.39%
COc1cc(/C=C2\SC(c3ccc(C)cc3)=NC2=O)ccc1O | 7.11%
Nc1nonc1C(=O)N/N=C/c1ccc(-c2ccc(Cl)c(C(=O)O)c2)o1 | 5.31%

SMILES | inhibition
COC(=O)C1C(=O)c2c(C)noc2CC1(C)C (stereo not drawn) | 7.63%
O=C(O)COc1ccc(NC(=O)c2cccs2)cc1 | -5.47%
COc1ccc(C(=O)Nc2cc(C(F)(F)F)ccc2Cl)cc1OC | 48.9% (active)
Cc1ccc([N+](=O)[O-])cc1N=Nc1c(-c2ccc([N+](=O)[O-])cc2)[nH]n(C(N)=S)c1=O | 0.14%
CC(=O)[C@@H]1[C@@H](C)N(Cc2ccccc2)C(=O)N[C@H]1c1cccc(C(F)(F)F)c1 | 3.76%
COc1ccc2cc(-c3[nH]ncc3CN3CCCCO3)ccc2c1 | -2.52%
O=C(CN(CC1CCCO1)S(=O)(=O)c1ccc(S(=O)(=O)NCC2CCCO2)cc1)Nc1ccccc1 (stereo not drawn) | 5.97%
COc1ccc(NC2(C#N)CCCCC2)cc1 | -1.99%
Cc1csc(SCC(=O)N(C)CC(=O)Nc2ccc(F)cc2)n1 | -5.2%
O=C(c1ccc2c(c1)OCO2)N1CCC2(CC1)OCCO2 | 5.09%
Cc1ccccc1C(=O)N1CCN(c2ccc(NC(=O)c3ccc4c(c3)OCO4)cc2)CC1 | -4.66%
O=C1NC(=Nc2ccc(O)cc2)S/C1=C\C=C\c1ccco1 | 3.62%
CCOC(=O)c1cnc2c(c(C)nn2C)c1Oc1ccccc1F | 3.91%
N#C/C(=C\c1ccc(Sc2ccccc2)o1)c1nc2ccccc2[nH]1 | -4.05%
COc1nc(N(CC(N)=O)S(=O)(=O)c2ccccc2)nc(C)c1Cl | 4.56%
CCc1ccccc1Nc1nc(N)nc(COC(=O)c2cccn2C)n1 | 13.1% (active)
COc1ccccc1C(=O)NCCCN1CCCC1=O | -0.52%
O=C(CN(Cc1ccccc1)C(=O)c1cc2c(s1)CCC2)NCc1cccs1 | 14.9% (active)
Cc1cc(=O)n2[nH]c(=O)c(N=Nc3ccccc3)c2[nH]1 | 4.01%
C/C(=C\c1ccccc1)CN1CCN(c2ccccc2)CC1 | 2.64%
Cn1c(SCC(=O)O)nnc1-c1ccc2ncccc2c1 | -1.41%
